Compound activity: PubChem, National Center for Advancing Translational Sciences (NCATS)
A selection: hits, their analogues and other compounds. The true share with any hit is near 2.6%.
Cruzain noTriton: qHTS Assay for Promiscuous and Specific Inhibitors of Cruzain (without detergent); Cruzipain (Trypanosoma cruzi), P25779; purified cruzain, Z-FR-AMC fluorescence, no detergent; Potency, µM, for the others: max response, negative = inhibition, usual class: inhibitors; actives 2.3% (n = 200,000); AID 1476, 2009;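 further: plate controls were enzyme without inhibitor for no effect and buffer without enzyme for full effect; nearly all actives have a fitted effect of over 40% in size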
Target sequence (P25779 123-467 limits assumed): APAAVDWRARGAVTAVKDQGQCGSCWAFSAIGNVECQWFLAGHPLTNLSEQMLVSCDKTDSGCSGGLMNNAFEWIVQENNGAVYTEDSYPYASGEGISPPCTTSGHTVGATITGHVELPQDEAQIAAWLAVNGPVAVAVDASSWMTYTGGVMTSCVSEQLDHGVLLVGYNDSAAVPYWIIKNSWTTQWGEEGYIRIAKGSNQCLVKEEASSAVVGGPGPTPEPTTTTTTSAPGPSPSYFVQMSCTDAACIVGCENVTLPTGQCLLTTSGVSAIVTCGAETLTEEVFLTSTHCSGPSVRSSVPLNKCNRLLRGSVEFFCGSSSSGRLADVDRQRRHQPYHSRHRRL
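Purified cruzain at 1.5 nM, pre-incubated 15 min with compound at room temperature in 100 mM sodium acetate pH 5.5, 5 mM DTT, 0.00005% Triton X-100. Reaction started with 2 uM Z-FR-AMC; AMC fluorescence increase over 60 s gives rate.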
Cruzain Triton: qHTS Assay for Promiscuous and Specific Inhibitors of Cruzain (with detergent) | actives 0.43% (n = 200,000) | AID 1478, 2009 | Potency, µM, inactives show max response, negative = inhibition, most hits filed as inhibitors | Cruzipain (Trypanosoma cruzi), P25779 | purified cruzain, Z-FR-AMC fluorescence, 0.01% Triton;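 further: plate controls were neutral wells for no effect and buffer without enzyme for full effect; nearly all actives have a fitted effect of over 40% in size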
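Enzyme 1.5 nM, Z-FR-AMC 2 uM, NaOAc 100 mM pH 5.5, DTT 5 mM, Triton X-100 0.01%; 15 min RT compound preincubation; kinetic ex360/em450, 60 s delta.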
Numbers without * were called inactive; ? = inconclusive. The call rests on the fitted dose curve; in most records, active means well fitted curve in the direction sought with a large enough effect; inconclusive means small, poorly fitted or top-dose-only effect, or another doubt; inactive means no such curve, though single readings can be large; an effect the other way counts as inactive or inconclusive. Potency means the concentration at half of the fitted maximal effect.

SMILES	Cruzain noTriton	Cruzain Triton
CCCn1c(-c2ccc(F)cc2)nc2c(NCC3CCN(C)CC3)nc(C)nc21	-3%	-8%
O=C(NCCCc1nc2ccccc2n1Cc1ccc(Cl)cc1)C1CCCCC1	6%	-10%
Cc1ccc(CNc2oc(-c3ccco3)nc2S(=O)(=O)c2ccccc2)cc1	32µM*	?
Cc1cccc(N=C2NN=C(c3c(C)[nH]c4ccccc34)CS2)c1	?	-4%
CCOC(=O)C1=C(N)n2c(s/c(=C\c3ccco3)c2=O)=C(C(=O)OC(C)C)C1c1ccco1 (stereo not drawn)	10µM*	-8%
COc1ccc(S(=O)(=O)N2CCN(c3c(C)cccc3C)CC2)cc1OC	4%	-10%
CC(=O)NCCc1nc2ccccc2n1Cc1ccc(C)cc1	-1%	1%
O=C(NC1CCS(=O)(=O)C1)c1c(NC(=O)C2COc3ccccc3O2)sc2c1CCCC2 (stereo not drawn)	-8%	-4%
Cc1ccccc1-c1ccc2ncnc(N3CCOCC3)c2c1	-5%	-1%
O=C1NC(=O)N(CCC2=CCCCC2)C(=O)/C1=C\c1cccs1	7%	-3%
COCCNc1oc(/C=C/c2ccc(F)cc2)nc1C#N	20µM*	22µM*
CCCC1=C/C(=C/c2ccc(-c3ccccc3OC)o2)C(=O)O1	?	-21%
O=C(Nc1nnc(CCS(=O)(=O)c2ccc(Br)cc2)s1)c1ccc([N+](=O)[O-])cc1	5µM*	5%
N[C@@H]1CCN(O)C1=O	-3%	-2%
CCOc1ccc(CNC(=O)Cn2nc(C)c3nn(-c4ccc(Cl)cc4)c(C)c3c2=O)cc1OC	11%	3%
N#C/C(=C\c1cn(CCOc2ccccc2)c2ccccc12)C(=O)NCc1ccco1	1%	14%
CCCCn1c(=O)[nH]c(=O)c2c1nc(COc1ccc(C#N)cc1)n2CCC	-6%	5%
Cc1cc(/C=N/NC(=O)Cn2c3ccccc3c(=O)c3ccccc32)c(C)n1-c1ccccc1	16µM*	-4%
CCS(=O)(=O)N1Cc2ccccc2CC1C(=O)Nc1ccc(C)cc1 (stereo not drawn)	?	-3%
COc1ccc(S(=O)(=O)c2nnn(-c3cc(Cl)c(OC)cc3OC)c2C)cc1	7%	0%
COc1cc2cc(C(N)=O)c(N)nc2cc1OC	16µM*	28µM*
O=c1oc2ccccc2cc1-c1csc(Nc2nc3c(F)cccc3s2)n1	32µM*	-3%
Cc1ccc(C(c2nnnn2C2CCCC2)N2CCc3ccccc32)cc1 (stereo not drawn)	32µM*	-6%
COc1ccc(/C=C/c2nc(C#N)c(N3CCCCCC3)o2)cc1OC	?	-4%
COc1ccccc1NS(=O)(=O)c1cc(NC(=O)Nc2ccccc2)ccc1N1CCCCC1	3.2µM*	2%
SMILES	Cruzain noTriton	Cruzain Triton
COc1ccc(NC(=O)Cn2c(=O)n(Cc3ccco3)c(=O)c3sc4ccccc4c32)cc1Cl	25µM*	-13%
COc1ccc(/C=C\c2onc(C)c2S(=O)(=O)N2CCC(C(=O)Nc3cccc(C)c3C)CC2)cc1	-20%	-3%
CN(C)c1ccc(/C=N/NC(=O)c2ccc(CN3C(=O)c4cccc5cccc3c45)cc2)cc1	4µM*	-1%
Fc1cccc(Cl)c1CNCCSc1nnnn1-c1ccccc1	13µM*	3%
COc1cc2c(cc1NC(=O)C(C)Oc1ccccc1)oc1ccccc12 (stereo not drawn)	-14%	-9%
COc1ccc(N2C(=O)CC(S/C(N)=N/N=C/c3ccnc4ccccc34)C2=O)cc1 (stereo not drawn)	10µM*	25µM*
O=C1SC(SCc2ccccc2)=N/C1=C\c1ccco1	-4%	-7%
Cc1oc2ncn(C)c(=O)c2c1C(=O)N1CCN(c2cccc(C(F)(F)F)c2)CC1	24%	-2%
COc1ccc(CNC(=O)Cc2ccc(NC(=O)N3CCCCc4ccccc43)cc2)cc1	13%	-1%
O=c1oc(-c2cccs2)nc2sc3c(c12)CCCC3	?	3%
Cc1ccc(C(=O)c2ccc([N+](=O)[O-])cc2)cc1	-1%	2%
COc1ccc(OC)c(NCc2cccn2-c2nnc(N3CCCCC3)s2)c1	2%	-3%
Cc1ccc(C(=O)CC(=O)COc2ccc(Cl)cc2C)cc1	11%	-4%
Cc1cc(C)cc(NC(=O)c2sc3nc(-c4ccccc4)cn3c2C)c1	?	-6%
O[C@@H](c1cc([C@@]23C[C@H]4CC[C@@H]2C[C@H](C4)C3)nc2c(Cl)cc(Cl)cc12)C1CCCCN1 (stereo partly drawn)	3%	-2%
COc1ccc(NC(=O)C2CCN(S(=O)(=O)c3ccc4[nH]c5c(c4c3)CCCCC5)CC2)cc1	-30%	2%
O=C(CSc1ncnc2scc(-c3ccc(Cl)cc3)c12)NCc1ccc2c(c1)OCO2	?	-1%
CCc1ccc2nc(N(Cc3cccnc3)C(C)=O)sc2c1	?	-9%
